Source: PubChem BioAssay
Calls of active or inactive are those of the source.

experiment: growth of efflux-deficient E. coli DRC39 – strain DRC39, OD650, 24 h, E. coli filamentation inducers, primary screen (AID 1178);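 also: growth measured as culture turbidity by optical density at 650 nm; test concentration not given here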; conditions: E. coli DRC39 acrAB, higher = more signal, called active from +8 up or from −8 down

z-score, inactive:
COC(=O)[C@@]1(Cc2ccc(OC)cc2)[C@H]2c3cc(C(=O)N4CCCC4)n(C[C@H](O)CO)c3C[C@H]2CN1C(=O)c1ccccc1 0.305
O=C1O[C@H](c2ccccc2)[C@H](c2ccccc2)N2[C@H]1[C@@H](C(=O)NC[C@H](O)c1ccccc1)[C@]1(C(=O)Nc3ccc(C#CC4=CCCCC4)cc31)[C@H]2c1ccc(O)cc1 0.146
COc1ccc([Si](C)(C)[C@@H]2[C@@H](CCO)O[C@]3(C(=O)N(Cc4ccccc4)c4ccc(N(C=O)c5ccccc5)cc43)[C@H]2C)cc1 1.23
COc1cc(NN2C(C(O)c3ccccc3)C=CC3C(=O)N(c4ccccc4)C(=O)C32)cc(OC)c1OC (stereo not drawn) 0.32
CN(C)CCCCNC(=O)[C@@H]1C[C@@H]2C(=O)N[C@@H](CCCCN)C(=O)N2[C@@H]1c1cccc(OCCO)c1 -0.383
COc1c(C)cc(-c2cc3c(c(-c4ccccc4)n2)[Si](C(C)C)(C(C)C)O[C@H]3c2ccccc2)cc1C -0.102
[N-]=[N+]=NCc1ccccc1C[C@]1(C(=O)NCc2ccccc2)COC(c2ccc(OCCCO)cc2)=N1 1.45
C=CCOC(=O)[C@@H]1[C@H]2C(=O)O[C@H](c3ccccc3)[C@H](c3ccccc3)N2[C@H](c2ccc(OCCOC(=O)[C@H]3C[C@H]4C(=O)N[C@@H](CCCC[N+](C)(C)C)C(=O)N4[C@H]3c3cccc(OCCO)c3)cc2)[C@@]12C(=O)Nc1ccc(I)cc12 -0.708
